Here are results for 13 compounds from PubChem BioAssay (NCI).

The panel holds about 83,000 compounds, 20% with a hit somewhere; the sample as a whole holds those more often.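 Compound tested at a single concentration for 48 hours in 96-well plates; a percent growth value below 10 was scored as active.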 A number with no mark means an inactive call. Active and inactive are the calls of the source.

The experiment relates to HL-60(TB) leukemia. Nature of the experiment: NCI-60 one-dose screen, 48 h (100 = growth as untreated, 0 = no growth, -100 = all killed). Conditions: 10 µM unless noted.
Take `N#CC1=C(N)Oc2ccc3ccccc3c2C1c1ccccc1` (stereo not drawn): the growth was 2.02% (active).

Turning to `CS(=O)(=O)c1ccc(C(=O)N/N=C/c2ccccc2O)cc1`, the growth is 6.35% (active). `Clc1ccc(-c2nnc(COc3ccc(C4=NNC(c5ccco5)C4)cc3)o2)cc1` (stereo not drawn): the growth is 79.6%. With `COc1ccc(CN2c3ccccc3Sc3ccccc32)cc1F`, the growth was -7.46% (active). On to `CC1=C(/C=C/C(C)=C/C=C/C(C)=C/CO)C(C)(C)CCC1`, for which the growth was 103%. As to `CCC1=C[C@@H]2C[C@]3(C(=O)OC)c4[nH]c5ccccc5c4CC[N@+](CC(=O)Nc4cc5c(cc4OC)N(C)[C@H]4[C@@](O)(C(=O)OC)[C@H](OC(C)=O)[C@]6(CC)C=CCN7CC[C@]54[C@@H]76)(C2)[C@H]13`, the growth was 116%.

As to `CCOC(=O)c1c(NC(=O)C2CCCCC2C(=O)O)sc2c1CCCC2` (stereo not drawn), the growth is 102%. Turning to `CC(=O)Nc1ccc(/C=C/C(=O)c2ccccc2)cc1`, the growth is 79%. Turning to `O[C@@H]1Cc2ccc3ccccc3c2N[C@H](c2ccoc2)C1`, the growth is 105%. In the case of `CCN1C(=O)N(CC)C2C1NN=c1s/c(=C\c3cccc([N+](=O)[O-])c3)c(=O)n12` (stereo not drawn) it was -37.1% (active). On to `CCCCCC(=O)Oc1ccc(/C(=C(\C)c2ccc(OC)cc2)c2ccc(OCCN3CCCCC3)cc2)cc1`, for which the growth is 42.7%. Under `O=c1cc(/C=N\Nc2nc(-c3ccc(Cl)cc3Cl)cs2)c2cc(Cl)ccc2o1` stands 92.3%. As to `O=CN1N=C(c2ccc(Cl)cc2)CC1c1cccc(Nc2ccnc3cc(Cl)ccc23)c1` (stereo not drawn), the growth was -24.6% (active).
